# In the supplement of paper PMC6555819:
# How the values were obtained:
# Assay in all cases: PBM binding z-score (relative to random genomic background probes); higher = stronger binding; sequences stand for … in GC…GCGATTGACAGCGTAGAATGAAGG
# [1] = system: FXR:RXRa (NR concentration 270 nM, RXRa partner concentration 90 nM)
# Summary of the method: (§1)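 Each nuclear receptor dimer, without ligand, was incubated for 1 h on custom Agilent 4×180K protein-binding microarrays. Binding was detected with antibodies against each partner (one per run), and scanned fluorescence was regression-normalized. The binding z-scores are referenced to random human genomic background probes.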
# [2] = system: LXRa:RXRa (NR concentration 270 nM, RXRa partner concentration 90 nM)
# Summary of the method: as §1
# [3] = system: LXRa homodimer (NR concentration 270 nM)
# Summary of the method: as §1
# [4] = system: LXRb:RXRa (NR concentration 270 nM, RXRa partner concentration 90 nM)
# Summary of the method: as §1
# [5] = system: LXRb homodimer (NR concentration 270 nM)
# Summary of the method: as §1
# [6] = system: PPARa:RXRa (NR concentration 270 nM, RXRa partner concentration 90 nM)
# Summary of the method: as §1
# [7] = system: PPARg:RXRa (NR concentration 180 nM, RXRa partner concentration 90 nM)
# Summary of the method: as §1
# [8] = system: PPARg:RXRa 270nM:90nM, anti-RXR (NR concentration 270 nM, RXRa partner concentration 90 nM)
# Summary of the method: as §1
# [9] = system: PPARg:RXRa 30nM:10nM, anti-RXR (NR concentration 30 nM, RXRa partner concentration 10 nM)
# Summary of the method: as §1
# [10] = system: PPARg:RXRa 90nM:30nM, anti-RXR (NR concentration 90 nM, RXRa partner concentration 30 nM)
# Summary of the method: as §1
# [11] = system: PPARg:RXRa DBDmut IVT, anti-RXR (DBD mutation: RXRa K156A/R161A, NR concentration 270 nM, RXRa partner concentration 90 nM)
# Summary of the method: as §1
# [12] = system: PPARg:RXRa IVT, anti-PPARg (NR concentration 270 nM, RXRa partner concentration 90 nM)
# Summary of the method: as §1
# [13] = system: PPARg DBDmut:RXRa IVT, anti-PPARg (DBD mutation: PPARg1 K132A/R137A, NR concentration 270 nM, RXRa partner concentration 90 nM)
# Summary of the method: as §1
# [14] = system: PPARg DBDmut IVT, anti-PPARg (DBD mutation: PPARg1 K132A/R137A, NR concentration 270 nM)
# Summary of the method: as §1
# [15] = system: PPARg homodimer (NR concentration 180 nM)
# Summary of the method: as §1
# [16] = system: PXR:RXRa (NR concentration 270 nM, RXRa partner concentration 90 nM)
# Summary of the method: as §1
# [17] = system: PXR homodimer (NR concentration 270 nM)
# Summary of the method: as §1
# [18] = system: RARa:RXR (NR concentration 270 nM, RXRa partner concentration 90 nM)
# Summary of the method: as §1
# [19] = system: RARa homodimer (NR concentration 270 nM)
# Summary of the method: as §1
# [20] = system: RARb:RXRa (NR concentration 270 nM, RXRa partner concentration 90 nM)
# Summary of the method: as §1
Sequence,PBM binding z-score [1],PBM binding z-score [2],PBM binding z-score [3],PBM binding z-score [4],PBM binding z-score [5],PBM binding z-score [6],PBM binding z-score [7],PBM binding z-score [8],PBM binding z-score [9],PBM binding z-score [10],PBM binding z-score [11],PBM binding z-score [12],PBM binding z-score [13],PBM binding z-score [14],PBM binding z-score [15],PBM binding z-score [16],PBM binding z-score [17],PBM binding z-score [18],PBM binding z-score [19],PBM binding z-score [20]
TCTACCAGGCCAGAGGGTCACTCAAGAGGTACGG,1.36,1.24,-0.237,1.38,-0.315,2.65,2.06,3.41,3.25,3.44,1.61,1.75,-0.383,-0.224,1.12,1.82,-0.126,2.67,0.116,2.51
TCGAGTAGGTTAGTCGAGGCATTCAGCCAACATA,0.165,-0.288,-0.432,-0.531,-1.3,0.172,-0.115,0.522,0.735,0.72,1.97,1.28,-0.938,-0.136,0.168,-0.24,-0.481,0.0963,-0.326,-0.133
CCTAGTTGGTCAAGGTGACACACGCTATAGGTAC,0.697,0.276,0.273,0.592,0.0749,1.33,1.71,1.93,0.466,1.32,1.63,3.11,0.179,0.257,1.46,0.478,0.557,1.28,1.57,1.86
TAGCCTAGGTCATTCAGGGGCCCGTATAGAAAGC,4.76,3.93,0.791,2.54,0.963,3.52,1.99,2.34,0.359,1.44,1.73,2.64,0.467,0.786,1.25,2.01,-0.334,2.84,-0.527,3.47
CGAGACAGGTGAAAGGTAACTCAGTCTGGTACGC,0.533,0.602,-0.513,0.732,-0.851,3.47,5.43,6.27,4.23,6.7,1.78,2.95,0.301,-1.14,1.05,0.75,-0.102,1.92,-0.282,1.19
CAACCTAGGTCAAGAGGTCAAAGTCCGCTTCCCG,6.93,6.34,6.16,5.73,1.82,5.97,7.35,6.76,3.67,5.86,4.75,5.45,0.0311,-0.16,5.72,6.26,2.37,7.74,2.15,5.42
GCTAGCAGGCCATTTGGGTCCCTCAATGACGGGC,-0.228,-0.686,-0.879,-1.21,-1.22,-0.512,-0.133,-0.261,-0.743,-0.708,-0.0266,-0.343,-1.53,-1.41,-1.41,-0.687,-1.15,-0.731,-1.25,-0.116
CCTCGGAGGACAGAAGGTCAGCGCTGTCCGCTTT,1.68,2.01,0.184,1.17,-0.704,2.2,-0.154,1.57,-0.543,0.613,-0.144,0.0652,-1.29,-1.5,1.24,1.96,-0.497,2.76,0.504,3.68
TCTGCTAGGTCATTTGGTCAGCTAACGAGCTGCC,4.28,3.21,1.04,2.03,1.81,3.19,1.97,3.11,1.64,2.37,3.73,3.88,3.37,1.7,1.5,1.46,-0.592,2.1,-1.02,3.62
TCATATAGCTAAAAGGTGAAAGTCGGTGTGGTAA,0.855,1.02,0.0787,1.2,-0.577,2.26,0.863,2.94,3.25,3.08,2.08,0.996,0.333,0.116,0.824,0.793,0.353,1.37,0.703,1.5
AGTCAAAGTTCATATAGGTAACGTAAGATATGCT,6.32,5.7,5.15,3.66,2.13,4.62,6.76,6.08,3.4,5.1,0.943,3.97,1.58,0.96,2.46,4.96,5,3.57,1.52,4.69
CCTTACGGGTCAAGAGGTTATAGCACGACGAGCG,6.14,4.17,0.128,3.63,-0.435,5.58,5.44,5.64,2.4,4.29,2.73,3.77,0.866,0.102,2.77,3.63,0.116,5.26,0.579,4.3
CCTAGTTGGTCAGGACGTCACACACCGGATATGA,-0.0966,0.0885,0.373,-0.0236,0.306,-0.286,0.962,0.0606,-0.177,0.147,0.48,0.458,0.41,0.0179,0.77,-0.123,0.484,-0.000234,1.44,0.721
TCATATAGGTAAATGCGAGGTGAAAGTCCGATCT,1.14,1.58,0.216,0.944,-0.00137,2.07,1.06,2.53,4.02,3.07,4.13,3.06,1.27,1.1,1.14,1.1,0.0797,1.67,1.15,0.77
CCTACTGGGCCAAAAAGGTCACTGATGCCGATAA,2.83,3.29,1.36,3.63,-0.14,4.64,3.78,4.35,1.79,3.78,3.78,4.39,-0.138,-0.0876,3.8,4.22,1.16,4.59,1.29,4.15
